PubChem BioAssay (Tox21)
Records with an inconclusive call do not appear. Where a call stands in place of a potency, no number is given. Unmarked numbers belong to inactive results. The source made the active and inactive calls. The call rests on the fitted dose curve; in most records, active means well fitted activation curve with a large enough effect in the signal ratio in the repeat runs (not every such curve was filed as active); inconclusive means weak or mixed curves, or effect the other way; inactive means flat fitted curve, though single readings scatter; the % refers to the signal ratio.

Experiment: qHTS assay to identify small molecule agonists of the endoplasmic reticulum stress response signaling pathway (AID 1159516)
Details: ESRE-bla HeLa, ER stress beta-lactamase reporter, 5 h; series mostly up to 61 µM; activation: at the top concentration
Source text: National Center for Advancing Translational Sciences [NCATS]
NIH Chemical Genomics Center [NCGC]
U.S. Environmental Protection Agency [EPA]
National Institutes of Environmental Health Sciences [NIEHS]
National Toxicology Program [NTP]
U.S. Food and Drug Administration [FDA]
Endoplasmic Reticulum (ER) plays an important role in cellular signaling, protein folding/maturation, stress response, lipid biosynthesis, calcium storage and release etc. Under stress conditions, proteins in ER misfold or unfold, and leading to the expression of ER stress responsive genes. ER stress has been associated with a variety of pathophysiological conditions such as cancer, inflammation, neurodegenerative diseases, diabetes, ischemic heart disease etc. To identify the compounds that induce ER stress response, an ER stress reporter cell line, CellSensor ESRE-bla HeLa (Life Technologies, Carlsbad, CA) containing a beta-lactamase reporter gene under control of the Endoplasmic reticulum Stress Response Element (ESRE) was used to screen Tox21 10K compound library.
Tox21 Assay Protocol Summary:
ESRE-bla HeLa cells were dispensed at 1,500 cells/6 uL of assay medium per well into black wall/clear-bottom 1536-well plates using a Multidrop Combi (ThermoFisher Scientific, Waltham, MA) dispenser. After the assay plates were incubated at 37 C and 5% CO2 for an overnight, 23 nL of compounds dissolved in DMSO, positive controls or DMSO only was transferred to the assay plate by a Pintool station (Kalypsys, San Diego, CA). The assay plates were incubated at 37 C and 5% CO2 for 5 hr. One uL of LiveBLAzer B/G FRET substrate (Life Technologies) was added using a Flying Reagent Dispenser (Aurora Discovery, San Diego, CA) and the plates were incubated at room temperature for 2 hr. Fluorescence intensity (405 nm excitation, 460 nm and 530 nm emissions) was measured using an Envision plate reader (PerkinElmer, Shelton, CT).
Potency means the concentration at half of the fitted maximal effect.

| SMILES | Potency | activation |
| --- | --- | --- |
| FC(F)(F)C(Cl)Br (stereo not given) | inactive |  |
| C=C[C@@]1(C)CC(=O)[C@]2(O)[C@@]3(C)[C@@H](O)CCC(C)(C)[C@@H]3[C@H](O)[C@H](OC(C)=O)[C@@]2(C)O1 |  | 2.88% |
| CCC(Cc1c(I)cc(I)c(N)c1I)C(=O)O (stereo not given) | inactive |  |
| NCCS(=O)(=O)O |  | -5.88% |
| CCCCCCOCCOCCO |  | 0.106% |
| c1ccc2ncccc2c1 | inactive |  |
| Oc1c(Cl)ccc(Cl)c1Cl | inactive |  |
| NCCN | inactive |  |
| C=C[C@H]1CN2CC[C@H]1C[C@H]2[C@H](O)c1ccnc2ccc(OC)cc12 | inactive |  |
| [O-]/[N+](=N\O)c1ccccc1 | inactive |  |
| Cc1ccc(C(C)(C)C)cc1 |  | 0.455% |
| OCCNCCO | inactive |  |
| CCO[Si](CCCNC(N)=O)(OCC)OCC | inactive |  |
| CCc1cccc2c3c([nH]c12)C(CC)(CC(=O)O)OCC3 (stereo not given) | inactive |  |
| CC1(C)C(C=C(Cl)Cl)C1C(=O)OCc1cccc(Oc2ccccc2)c1 (stereo not given) |  | 5.31% |
| Oc1ccc(C(c2ccc(O)cc2)C(Cl)(Cl)Cl)cc1 |  | 9.07% |
| COc1ccc(-c2coc3cc(O)cc(O)c3c2=O)cc1 |  | 10.5% |
| O=C(CCCN1CCC(O)(c2ccc(Cl)cc2)CC1)c1ccc(F)cc1 | inactive |  |
| CCOC(=O)C(C)Oc1ccc(Oc2cnc3cc(Cl)ccc3n2)cc1 (stereo not given) |  | -0.0512% |
| CCCCCCCCCCCCCO | inactive |  |

| SMILES | Potency | activation |
| --- | --- | --- |
| OC[C@@H](O)[C@@H](O[C@@H]1O[C@H](CO)[C@H](O)[C@H](O)[C@H]1O)[C@H](O)[C@@H](O)CO | inactive |  |
| COCCOCCOCCO | inactive |  |
| CN(C)CCCN1c2ccccc2Sc2ccc(Cl)cc21 | inactive |  |
| CN(C)C | inactive |  |
| CC1(C)NC(=O)N(c2ccc([N+](=O)[O-])c(C(F)(F)F)c2)C1=O |  | -3.09% |
| COc1ccc2nc(N)sc2c1 |  | -7.04% |
| CC(=O)O[C@]1(C(C)=O)CC[C@H]2[C@@H]3C=C(C)C4=CC(=O)CC[C@]4(C)[C@H]3CC[C@@]21C | inactive |  |
| CC[C@]12CCCN3CCc4c(n(c5ccccc45)[C@@](O)(C(=O)OC)C1)[C@@H]32 | inactive |  |
| CC/C(=C(/CC)c1ccc(O)cc1)c1ccc(O)cc1 |  | -4.82% |
| CC(C)[N+](C)(CCOC(=O)C1c2ccccc2Oc2ccccc21)C(C)C | inactive |  |
| CN(Cc1cnc2nc(N)nc(N)c2n1)c1ccc(C(=O)N[C@@H](CCC(=O)O)C(=O)O)cc1 |  | -3.2% |
| IC(I)I |  | 3.77% |
| CC(=O)Oc1ccc(C(c2ccc(OC(C)=O)cc2)c2ccccn2)cc1 | inactive |  |
| CCCCCCCC/C=C\CCCCCCCC(=O)O | inactive |  |
| COC(=O)c1ccc(C)cc1 |  | 2.66% |
| Nc1ccc(O)c(N)c1 |  | -2.36% |
| C=CCOC(=O)C(=C)C |  | 1.24% |
| Clc1ccc(Sc2cc(Cl)c(Cl)cc2Cl)cc1 |  | 2.72% |
| c1ccc2c(c1)ccc1cc3c(ccc4ccccc43)cc12 | 7.67 µM (active) |  |
| Cc1ccc(N)c([N+](=O)[O-])c1 | inactive |  |
